PubChem BioAssay AID1626 (SRMLSC, 2009)
Values joined by “and” are separate entries in the source; they are usually repeats but may differ in a detail not shown here. Identical values can stand only once. About 2,000 (0.91%) of roughly 220,000 compounds were called active. About 2% were inconclusive and are not listed. Rule as the data show it: inconclusive = inhibition above about 80% without an active follow-up result; inactive = below that; test concentration not stated here. A selection follows. Entries with a potency or affinity are not part of this list.

Experiment: M. tuberculosis H37Rv growth inhibitors, H37Rv strain (AID 1626);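 also: bacteria incubated seven days before Alamar blue readout; 0% = bacteria only wells and 100% = bacteria with antibiotic wells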
Settings: hits give high values, concentration not given here

SMILES | inhibition
COc1cc(NC(=S)N2CCC(C(O)(c3ccccc3)c3ccccc3)CC2)cc(OC)c1 | 4.64% (inactive)
COc1ccccc1C(=O)NNC(=O)c1nn(Cc2ccccc2)c(=O)c2ccccc12 | 2.78% (inactive)
Cc1[nH][nH]c(=O)c1N=Nc1ccc(Cl)cc1 | -0.49% (inactive)
O=c1cc(CSCc2ccc(Cl)cc2)[nH]c(=O)[nH]1 | 7.09% (inactive)
COc1cc2c(cc1NC(=O)CSc1ccccc1)oc1ccccc12 | 83% (inactive)
COc1cc2c(cc1NC(=O)CSc1nc3ccc(C)cc3[nH]1)oc1ccccc12 | 51.1% (inactive)
COc1ccc(-c2cc(C(F)(F)F)n3nc(C(=O)Nc4c(C)n(C)n(-c5ccccc5)c4=O)cc3n2)cc1 | 8.28% (inactive)
CCNc1nc(Cl)nc(NNC(=O)C(C)Oc2ccccc2)n1 (configuration not stated) | 0.39% (inactive)
CCN(c1ccc(NC(=O)CN2C(=O)NC3(CCOc4ccccc43)C2=O)cc1)C(C)C (configuration not stated) | -1.8% (inactive)
N#CCSc1nnc(N)s1 | 8.52% (inactive)
Nc1c2c(nc3ccn(-c4ccccc4)c(=O)c13)CCCCC2 | 11.1% (inactive)
Nc1c2c(nc3ccccc13)CCC2 | 3.36% (inactive)
Cc1ccc(CNC(=O)C2CC(c3ccccc3F)=NO2)cc1 (configuration not stated) | 0.74% (inactive)
CCOC(=O)CN(C#N)c1nc(C)cc(C)n1 | -5.87% (inactive)
COC(=O)CN(C#N)c1nc(N(C)C)nc(N(C)C)n1 | -2.49% (inactive)
CCCCCCN1CCN(c2ccccc2Cl)CC1 | 4.25% (inactive)
O=C(Nc1ccc(F)cc1F)Nc1ccccc1C(=O)NCCN1CCNC1=O | -7.32% (inactive)
CCOC(=O)c1nc2sc3c(c2c(=O)[nH]1)CCCC3 | 6.3% (inactive) and 4.22% (inactive)
CC(C)CCOCc1nc2sc3c(c2c(=O)[nH]1)CCC(C)C3 (configuration not stated) | 5.08% (inactive)
CCOC(=O)N1CCC(NC(=O)CS(=O)Cc2nc(-c3ccc(OC)c(OC)c3)oc2C)CC1 (configuration not stated) | 1.72% (inactive)
Cc1cc(N2CCCCC2)nc(NCc2ccccc2)n1 | 11.8% (inactive)
Cc1ccc(/C=N/Nc2cc(C)nc(NCc3ccccc3)n2)cc1 | -1.4% (inactive)
Cc1cc(OC2CCCCC2)nc(NCc2ccccc2)n1 | 6.25% (inactive)
Cc1cc(N/N=C/c2ccccc2)nc(NCc2ccccc2)n1 | 7.85% (inactive)
CCCCNc1cc(C)nc(NCc2ccccc2)n1 | 8.03% (inactive)

SMILES | inhibition
COc1ccc(Nc2cc(C)nc(NCc3ccccc3)n2)cc1 | 20.5% (inactive)
COc1ccc(NC(=O)CCCCn2c(=O)[nH]c3ccccc3c2=O)cc1 | -8.84% (inactive)
CCc1cc(C(=O)N2CCc3c([nH]c4ccccc34)C2c2ccc(OC)cc2F)no1 (configuration not stated) | 1.56% (inactive)
CC(=O)OC1c2ccccc2C(=O)N1Cc1ccccc1 (configuration not stated) | -4.69% (inactive)
Cc1nc(SCC(=O)Nc2ccc(F)cc2)c2oc3ccccc3c2n1 | -5.02% (inactive)
Fc1cccc(CSc2ncnc3c2oc2ccccc23)c1 | 5.28% (inactive)
Cc1nc(SCCO)c2oc3ccccc3c2n1 | 10.1% (inactive)
Fc1ccc(CSc2ncnc3c2oc2ccccc23)cc1 | 15.6% (inactive)
CCc1nc2c(c(=O)c3ccccc3n2C)c(=O)n1CCc1ccc(OC)cc1 | 19.9% (inactive)
O=C(NCc1nc(-c2ccc(C(F)(F)F)cc2)no1)Nc1ccc(OC(F)(F)F)cc1 | -5.05% (inactive)
O=C(NCc1nc(-c2ccc(C(F)(F)F)cc2)no1)Nc1ccc(F)cc1F | 8.4% (inactive)
COc1ccc(N(C(=O)CNC(=O)c2cccs2)C(C(=O)NCC2CCCO2)c2ccccc2)cc1OC (configuration not stated) | -7.89% (inactive)
Cc1ccc(C(=O)N2CCN(c3ccc([N+](=O)[O-])cc3-n3cccc3)CC2)cc1 | 33.7% (inactive)
O=C(c1ccc(F)cc1)N1CCN(c2ccc([N+](=O)[O-])cc2-n2cccc2)CC1 | 20.4% (inactive)
COCC(C)NC(=S)NC(=O)c1cc(S(=O)(=O)N2CCOCC2)ccc1C (configuration not stated) | 4.56% (inactive)
COc1cccc(NC(C(=O)Nc2cccc(C(C)=O)c2)c2ccccc2)c1 (configuration not stated) | 6.16% (inactive)
Cc1cc(C)c2nc(Nc3nc(-c4ccccc4)cc(=O)[nH]3)nc(C)c2c1 | 2.35% (inactive)
CCn1cc(C(=O)O)c(=O)c2cc(F)c(N3CCN(C(=S)NC(=O)c4ccc(F)cc4)CC3)cc21 | 15.9% (inactive)
Cc1c(-n2cc(C(=O)O)c(=O)c3cc(F)c(N4CCCC(O)C4)c(F)c32)c(=O)n(-c2ccccc2)n1C (configuration not stated) | -0.64% (inactive)
CC1CCc2cc(F)cc3c(=O)c(C(=O)O)cn1c23 (configuration not stated) | 14.4% (inactive)
Cc1cccc(-c2cc(=O)c(C(=O)O)cn2-c2ccc(F)cc2F)c1 | -8.14% (inactive)
O=C(O)c1cn(C2CCCCC2)c2ccccc2c1=O | -2.4% (inactive)
CCOC(=O)c1cn(C2CC2)c2c(F)c(F)c(F)cc2c1=O | -2.19% (inactive)
CC1CCCCC1NC(=O)COC(=O)CNC(=O)c1cccc(F)c1 (configuration not stated) | -0.59% (inactive)
CP(=O)(O)CN1CCCCC1 | -1.04% (inactive)

SMILES | inhibition
NS(=O)(=O)c1ccc(CCNC(=O)CSc2nc3ccccc3c(=O)n2CCN2CCOCC2)cc1 | -2.17% (inactive)
O=C(O)c1ccccc1C(=O)NCCc1c(C(=O)O)[nH]c2ccc(F)cc12 | -5.11% (inactive)
Cc1ccc(NC(=S)NCCc2ccc(F)cc2)c(C)c1 | 6.97% (inactive)
O=C(N/N=C/c1ccccc1F)NC1CCCCC1 | 6.4% (inactive)
CNC(=S)NNC(=O)c1noc(C)c1C(=O)N1CCN(C(c2ccccc2)c2ccccc2)CC1 | 4.63% (inactive)
O=C(NNC(=O)c1ccc(F)cc1F)c1ccc2c(c1)OCO2 | -6.81% (inactive)
COc1cccc(-c2nnc(NC(C)=O)o2)c1 | 7.53% (inactive)
COc1ccccc1C(=O)NNC(=O)c1ccc(Cl)cc1 | 0.09% (inactive)
O=C(Nc1nnc(-c2ccc(Cl)cc2)o1)Nc1ccccc1Cl | -6.02% (inactive)
O=C(Nc1nnc(-c2ccncc2)o1)c1ccccc1F | 1.42% (inactive)
COc1cccc(-c2nnc(NC(=O)C(C)C)o2)c1 | 59.4% (inactive)
COc1ccccc1C(=O)Nc1nnc(-c2ccc(F)cc2)o1 | 9.06% (inactive)
Cc1ccc(-c2csc3nc(-c4ccncc4)[nH]c(=O)c23)cc1 | 3.27% (inactive)
Cc1cccc(N2CCN(C(=O)Cn3cccc3)CC2)c1C | 3.88% (inactive)
Cc1ccc(/C=N/N2CCN(Cc3ccccc3)CC2)s1 | -23% (inactive)
COc1ccc(C2=NOC(C)(c3nnc(-c4ccc(F)cc4)o3)C2)cc1 (configuration not stated) | -6.66% (inactive)
Cc1cccc(CC2CC(=O)N(c3ncccn3)C2=O)c1 (configuration not stated) | -7.53% (inactive)
Cc1ccc(CC2C(=O)N(c3ncccn3)C(=O)C2C)cc1 (configuration not stated) | -0.53% (inactive)
N#CCC(=O)Nc1ncc(Cc2ccccc2Cl)s1 | 5.63% (inactive)
CNc1ncc(Cc2ccccc2)s1 | 14.7% (inactive)
Cc1ccc(Cc2cnc(N3C(=N)SC(c4ccccc4)C3=O)s2)cc1 (configuration not stated) | 1.22% (inactive)
O=C(CSc1nnnn1-c1ccccc1)Nc1ncc(Cc2ccccc2Cl)s1 | 0.66% (inactive)
Cc1cccc(Cc2cnc(NC(=O)c3ccc(C)o3)s2)c1 | 21.9% (inactive)
Cc1ccc(CC2CC(=O)N(c3ncccn3)C2=O)cc1 (configuration not stated) | -1.69% (inactive)
CCCn1c(=S)[nH]c2cc(C(=O)N3CCc4ccccc4C3)ccc2c1=O | -2.54% (inactive)

SMILES | inhibition
CC(C)(C)OC(=O)N1CC(O)CC1C(=O)OCC(=O)c1ccccc1 (configuration not stated) | -11.3% (inactive)
CC(O)CNC(=O)Cc1cc(=O)[nH]c(=O)[nH]1 (configuration not stated) | -2.41% (inactive)
Cc1ccc2cc(CCNC(=O)C(C)(C)C)c(=O)[nH]c2c1 | 4.44% (inactive)
Cc1nn(C)cc1CN1CCC(CO)(CCOc2ccccc2)CC1 | -0.32% (inactive)
Cc1ccc(CNC(=O)C2CNc3cc(C)ccc3O2)cc1 (configuration not stated) | 11.1% (inactive)
CC(C)CN(CCCNC(=O)CN1C(=O)COc2ccc(S(=O)(=O)N3CCCC3)cc21)CC(C)C | -2.35% (inactive)
CNC(=O)/C(C#N)=C\c1ccc(CNS(=O)(=O)c2ccccc2)o1 | -2.69% (inactive)
COc1ccc(N2CCc3c(C)nc(SC)nc32)cc1 | 11% (inactive)
CSc1nc(C)c2c(n1)N(c1ccc(F)cc1)CC2 | 5.51% (inactive)
CC(C)(C)OC(=O)NCCc1nnc(SCc2cccc(Cl)c2)o1 | 13.5% (inactive)
Cc1nc2nc[nH]n2c(=O)c1C/C=C/c1ccccc1 | -3.13% (inactive)
Cc1nc2nc(N)nn2c(C)c1C/C=C/c1ccccc1 | -9.36% (inactive)
Cc1ccnc(NC(=O)CCC(=O)N(CC(=O)NCc2ccccc2)Cc2cccs2)c1 | 6.51% (inactive)
Cc1cc2nccc(-c3ccncc3)n2n1 | 2.36% (inactive)
N#CCC1c2ccccc2CCN1C(=O)Nc1ccc(Cl)cc1 (configuration not stated) | -4.15% (inactive)
N#CCC1c2ccccc2CCN1C(=O)Nc1cccc(C(F)(F)F)c1 (configuration not stated) | -1.17% (inactive)
C=CCN=C1SCC(=O)N1S(=O)(=O)c1ccccc1 | 6.81% (inactive)
Cc1ccn2c(CNC(C)CCn3cccn3)c(C(=O)N3CCCCCC3)nc2c1 (configuration not stated) | -0.19% (inactive)
Cc1nc(N2CCC(C)CC2)c2oc3ccccc3c2n1 | 10% (inactive)
Cc1nc(N2CCN(Cc3nc4ccccc4[nH]3)CC2)c2oc3ccccc3c2n1 | -2.88% (inactive)
Cc1nc(N2CCOCC2)c2oc3ccccc3c2n1 | -2.79% (inactive)
COc1ccccc1N1CCN(c2ncnc3c2oc2ccccc23)CC1 | -5.65% (inactive)
